Broadly, the inhibition is the relative decrease from the control value, in per cent.

The source of these data is PubChem BioAssay AID488857 (Sanford-Burnham Center for Chemical Genomics, 2010).

In all, about 1,400 compounds went through this assay and about 560 (40%) were called active. So high a share suggests a set chosen from earlier hits. This is one part of the list. Values without a mark were called inactive.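 Rule for the calls: active = mean inhibition over duplicate tests at 10 µM above 50%; inactive = the rest.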

This assay can be described thus: ASC/caspase-1 reporter retest in S. cerevisiae at one dose, specificity check for NALP1 project (AID 488857). Particulars: S. cerevisiae ASC/Caspase-1, beta-galactosidase luminescence, 24 h; at 10 µM; active compounds read high.
For `CC(/C=N/NC(=O)CSc1ccccn1)=C\c1ccc(C(C)C)cc1`, the inhibition is 39%.

On to `O=C(Nc1ccc2c(c1)Cc1ccccc1-2)c1ccncc1`, for which the inhibition was 74.5% (active).

As for `CC(=O)OCC(=O)[C@H]1CC[C@H]2[C@@H]3CC=C4C[C@@H](O)CC[C@]4(C)[C@H]3CC[C@]12C`, the inhibition is 32.5%.

Regarding `CC(C)CC(=O)N1CCN(c2ccc([N+](=O)[O-])cc2Cl)CC1`, the inhibition was 39.9%.

As for `COc1cc(/C=C(\NC(C)=O)C(=O)Nc2cccc(O)c2)ccc1OC(C)=O`, the inhibition was 42%.

As to `NC(=S)N/N=C/c1coc2c(ccc3ccccc32)c1=O`, the inhibition is 58% (active).

With `Cc1ccc(S(=O)(=O)N(C)C)cc1NC(=O)Nc1ccccc1F`, the inhibition is 24.1%.

Take `Cc1ccc(C(=O)Oc2ccc3c(c2)ncn3C)cc1`: the inhibition is 61.9% (active).

Regarding `O=C1c2ccccc2C(Nc2ccc(Cl)cn2)N1Cc1ccccc1` (stereo not given), the inhibition is 52.1% (active).

As for `O=[N+]([O-])c1cccc(CNc2ccc3c(c2)CCC3)c1`, the inhibition is 59.6% (active).

As to `CCN(CC)S(=O)(=O)c1cccc(C(=O)N[C@H](C(=O)O)C(C)C)c1`, the inhibition was 45.6%.

On to `O=C1C2C(C(=O)N1/N=C/c1cc(Br)cc([N+](=O)[O-])c1O)C1C=CC2C12CC2` (stereo not given), for which the inhibition was 66.2% (active).

For `CC(=O)N1N=C(c2ccc3ccccc3c2)OC1(C)C`, the inhibition was 86.5% (active).

For `COc1cccc(CNc2ccc3c(c2)CCC3)c1`, the inhibition is 30.4%.

In the case of `CC1CCCC/C1=N\Nc1ccc(S(N)(=O)=O)cc1[N+](=O)[O-]` (stereo not given), the inhibition is 25.7%.

For `CCOc1ccc(C2N(c3ccc(F)cc3)C(=O)C3CCCN32)cc1` (stereo not given), the inhibition is 26.1%.

In the case of `c1ccc(-c2c[nH]c3[n+]2CCCCC3)cc1`, the inhibition is 52.4% (active).

Turning to `O=C(Nc1cccc(-c2nc3ncccc3o2)c1)c1cc2ccccc2o1`, the inhibition was 61.8% (active).

Regarding `CCNc1c(C(=O)O)ccc2c1C(=O)c1ccccc1C2=O`, the inhibition is 39.5%.

For the compound `CCOC(=O)COc1ccccc1/C=C\[N+](=O)[O-]`, the inhibition was 101% (active).

`COc1ccc(NCc2ccc([N+](=O)[O-])s2)c(OC)c1`: the inhibition is 49%.

In the case of `CCN(CC)c1ccc(/C=N/OC(C)C(=O)Nc2ccc(C)cc2)cc1` (stereo not given), the inhibition was 53.4% (active).

For `COc1ccc(NC(=O)N2CCC(CO)(CC3CCCCO3)CC2)c(OC)c1` (stereo not given), the inhibition is 40.4%.

For `Cc1ccc(C(C)C)cc1OCCN1CCCC1`, the inhibition is 54.6% (active).

As for `COc1cc2ccccc2c2c1CCCC2=O`, the inhibition is 30%.

Turning to `Cc1cccc(/C(N)=N/OC(=O)c2ccc3c(c2)OCO3)c1`, the inhibition is 55.8% (active).

In the case of `O=C1CSC(=S)N1c1ccc(O)cc1`, the inhibition is 98.2% (active).

Regarding `CCCc1nc2ccc(NC(=O)c3ccco3)cc2c(=O)n1Cc1ccccc1Cl`, the inhibition was 40.2%.

Regarding `Oc1ccccc1C1N=C(c2ccccc2)NC(c2ccccc2)=N1`, the inhibition is 28.9%.

Consider `CCOC(=O)/C(=C/c1ccc(OC(=O)c2ccccc2)cc1)C(C)=O`, for which the inhibition is 59.9% (active).

`O=C(CSCc1ccc(F)cc1)NCc1ccco1`: the inhibition was 47.5%.

Consider `CCC(=O)c1ccc(OCC(O)CN2CCN(c3cccc(C(F)(F)F)c3)CC2)cc1` (stereo not given), for which the inhibition was 65.7% (active).

Consider `Cc1ccc(-c2nc3cnccn3c2Nc2c(C)cccc2C)o1`, for which the inhibition is 54.5% (active).

For the compound `CCN(CC)S(=O)(=O)c1cccc(C(=O)Oc2cccc(NC(=O)c3cccs3)c2)c1`, the inhibition was 35.9%.

Take `CN(C=[N+](C)C)c1cccc2c1C(=O)c1ccccc1C2=O`: the inhibition was 42.7%.

`O=C(CCSc1nc2cc(Cl)ccc2o1)N1CCOCC1`: the inhibition is 32.5%.

With `O=C(CCl)Nc1nc(-c2ccco2)c(-c2ccco2)s1`, the inhibition was 26.5%.

As for `CC(C)c1ccc(NCCC(=O)c2cccs2)cc1`, the inhibition was 42%.

For `Cc1oc(C(=O)O)cc1COc1ccc2c3c(c(=O)oc2c1)CCC3`, the inhibition is 46.1%.

In the case of `COc1cc(OC)c(-c2nnc(-c3ccc(OC)c(OC)c3OC)o2)cc1OC`, the inhibition was 31%.

As for `c1ccc2[nH]c3cc4ncnc4cc3nc2c1`, the inhibition is 46.6%.

On to `O=C(O)/C=C/C(=O)OC1CC2CCC1C2` (stereo not given), for which the inhibition was 23.1%.

For the compound `CCOC(=O)C(=CNNc1ccsc1C(=O)OC)C(=O)OCC`, the inhibition is 41%.

Regarding `O=C(NC1CCCC1)C(c1ccccn1)N(C(=O)c1csnn1)C1CC1` (stereo not given), the inhibition was 32.6%.

For the compound `S=C(NCCCc1ccccc1)Nc1ccc(Cl)cc1`, the inhibition is 95.5% (active).

In the case of `CCOC(=O)C1C(=O)Oc2ccc3ccccc3c2C1C1CCOC1=O` (stereo not given), the inhibition is 32.4%.

As to `O=C1C2C3C=CC(C2C(=O)N1CCCO)C1C2C(=O)N(CCCO)C(=O)C2C31` (stereo not given), the inhibition was 40.4%.

Regarding `CC(CC(=O)Nc1cccc(Cl)c1)c1ccccc1` (stereo not given), the inhibition was 50% (active).

For `N#Cc1cnn(-c2ncnc3sc4c(c23)CCCC4)c1N`, the inhibition was 37.2%.

`Cc1ccc(C(=O)NCCSCc2ccccc2)cc1[N+](=O)[O-]`: the inhibition was 52.2% (active).

Turning to `Fc1ccccc1-c1ccc(/C=N/Nc2nc3ccccc3[nH]2)o1`, the inhibition is 70% (active).

Turning to `COCCN=C1Sc2nc3ccc(C)cc3cc2CN1Cc1ccco1`, the inhibition was 57.1% (active).

With `O=C(CNC(c1ccccc1)c1ccccc1)Nc1c(F)cccc1F`, the inhibition was 39.8%.

Turning to `Cc1[nH]c2ccccc2c1C(=O)CSc1nc2ncc(Cl)cc2[nH]1`, the inhibition was 36.2%.

In the case of `COc1ccc2nc3oc(C(=O)Nc4ccc(OC)c(OC)c4)cc3cc2c1`, the inhibition was 36.3%.

Take `Cc1ccc(CSCCNC(=O)CSCc2ccc([N+](=O)[O-])cc2)cc1`: the inhibition is 68.6% (active).

As to `O=c1cc(-c2ccccc2)[nH]c2nc3ccccc3n12`, the inhibition was 44.1%.

On to `Cc1ccc(-c2csc(NC(=O)c3ccc(F)cc3)c2C(=O)O)cc1`, for which the inhibition is 93.8% (active).

Turning to `COc1ccc(CCNC(=O)CN2CCC(C)CC2)cc1OC`, the inhibition was 28.1%.

`CC(C)(C)c1cc(C(=O)O)n[nH]1`: the inhibition was -9.25%.

As for `C/C(=N/NC(=O)c1nnn(-c2nonc2N)c1COc1ccccc1)c1ccc(O)cc1`, the inhibition was 27.6%.

As for `CCOc1nnc(C)c2c(C)n(-c3cccc(Cl)c3)nc12`, the inhibition was 28.1%.

As to `CC(C)Oc1ccc(Cc2cnc(N)nc2N)cc1`, the inhibition was 48%.

Regarding `CC1(C)CC(=O)c2c(-c3cccs3)n[nH]c2C1`, the inhibition is 44.1%.

In the case of `O=[N+]([O-])c1ccc(-n2nnnc2-c2ccccc2)cc1`, the inhibition was 19.9%.

`O=c1c(Br)c(N2CCCC2)cnn1-c1ccccc1`: the inhibition was 64.9% (active).

For the compound `O=C(/C=C/c1ccc2c(c1)OCCCO2)c1ccccc1O`, the inhibition is 61.2% (active).

For `O=C(COC(=O)/C=C/c1cccs1)Nc1nc(-c2ccccc2)cs1`, the inhibition is 13.3%.

In the case of `CCCCNC(=O)C(=O)N/N=C/c1cccc(Br)c1`, the inhibition was 37.1%.

Take `CCCCOC(=O)Oc1ccc2c(=O)c(Oc3cc(C)cc(C)c3)coc2c1`: the inhibition was 54.9% (active).

As for `CCOC(=O)c1c(C)[nH]c2c1-c1ccccc1C(=O)C2=O`, the inhibition is 26.6%.

For the compound `C=CCc1cc(Cl)ccc1OCCNCCCOC`, the inhibition is 48.5%.

Consider `O=[N+]([O-])c1cc(C(F)(F)F)ccc1NCCc1c[nH]c2ccc(O)cc12`, for which the inhibition was 70.5% (active).

In the case of `O=C1C=CC(=O)N1CCCCCCN1C(=O)C=CC1=O`, the inhibition is 73.7% (active).

Turning to `OC(COCc1ccc2c(c1)OCO2)CN1CCN(Cc2ccccc2)CC1` (stereo not given), the inhibition is 35.2%.

With `CCCOc1ccc(C(=O)C(CN2CCCC2)c2ccccc2)cc1` (stereo not given), the inhibition was 48.7%.

Turning to `COc1ccc2oc(=Nc3ccccc3)c(-c3nc4ccccc4[nH]3)cc2c1`, the inhibition is 59.1% (active).

As for `COc1cccc(F)c1C(C[N+](=O)[O-])c1c(N)n(C)c(=O)n(C)c1=O` (stereo not given), the inhibition is 97.7% (active).

`COc1ccc(N(C)C2=NS(=O)(=O)c3ccccc32)cc1`: the inhibition is 29.7%.

For `CCOc1ccc2nc(SC3CC(=O)N(c4cccc(OC)c4)C3=O)sc2c1` (stereo not given), the inhibition was 85% (active).

As for `COc1cccc(NC(=O)Cn2cnc3sc(C)c(S(=O)(=O)N4CCCCC4)c3c2=O)c1`, the inhibition is 30.9%.

Turning to `CCCCCCCCCCCCCCCCn1cc[n+](C)c1`, the inhibition is 89.7% (active).

As to `O=C(O)C1(c2ccccc2)CCN(S(=O)(=O)c2ccc(Br)cc2)CC1`, the inhibition is 29.4%.

As to `COc1ccc(C2=NN3C(=O)c4c(ccc(OC)c4OC)C3C2)cc1` (stereo not given), the inhibition is 50.4% (active).

Take `CC12CCC(C(=O)O)(C/C1=N\O)C2(C)C` (stereo not given): the inhibition was 21%.

In the case of `CNC(CC(=O)c1ccc([N+](=O)[O-])cc1)C(Cl)(Cl)Cl` (stereo not given), the inhibition is 69.4% (active).

On to `Cc1ccc(NC(=S)Nc2ccc(Cl)c(Cl)c2)c(OC(F)F)c1`, for which the inhibition is 45.8%.

Consider `O=C(NC(=O)N1CCN(c2ccc(F)cc2)CC1)c1ccccc1`, for which the inhibition is 53% (active).

Take `COC(=O)c1ccc(/C=C(\C#N)C(=O)NC(C)c2ccccc2)cc1` (stereo not given): the inhibition was 43.5%.

For the compound `COc1ccc2[nH]c3c(C)c4ccncc4c(C)c3c2c1`, the inhibition was 98.8% (active).

`COc1cc(C=O)ccc1Oc1nnnn1-c1ccccc1`: the inhibition is 52.9% (active).

For the compound `Cc1cccc2sc(N(CCCN(C)C)C(=O)c3sc4ccccc4c3Cl)nc12`, the inhibition is 63.2% (active).

Turning to `CN(C)c1ccc(/C=N/NC(=O)c2nnn(-c3nonc3N)c2CN(C)c2ccccc2)cc1`, the inhibition is 20.1%.

On to `O=S(=O)(Nc1ccncc1Cl)c1ccccc1`, for which the inhibition is 25.1%.

Turning to `CCOC(=O)C1CCCCN1Cc1ccc(F)c(Br)c1` (stereo not given), the inhibition is 40.2%.

In the case of `COc1ccc(Cc2ccc(OC)c(N)c2)cc1N`, the inhibition is 53.1% (active).

In the case of `CCN1CCN(C(=S)Nc2ccc(Cl)c(Cl)c2)CC1`, the inhibition was 22.7%.

In the case of `CCn1c(SCC(=O)Nc2ccc3c(c2)OCO3)nnc1-c1cnccn1`, the inhibition was 30.1%.

With `COc1ccc(-c2cc(-c3cc(OC)ccc3O)[nH]n2)cc1`, the inhibition is 57.5% (active).

Consider `CC(C)C(=O)Nc1ccc(Nc2ccccc2)cc1`, for which the inhibition is 68.2% (active).

As for `CC(C)COC(=O)Nc1nnc(SCc2ccccc2F)s1`, the inhibition is 47.1%.

Consider `Cc1ccc(/C(N)=N/OC(=O)c2cccs2)cc1`, for which the inhibition was 69.2% (active).

On to `COc1cccc(OCc2ccc(C(=O)NCC3CCCO3)cc2)c1` (stereo not given), for which the inhibition is 48.8%.

With `Oc1c(Cl)cc(Cl)c(Cl)c1Cc1c(O)c(Cl)cc(Cl)c1Cl`, the inhibition was 98.4% (active).

For the compound `Cc1cc(C)c(S(=O)(=O)Nc2ccc(OCC(=O)O)cc2)c(C)c1`, the inhibition is 29.1%.
